# Unmarked numbers belong to inactive results.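 How the source made its calls: active means at least 20% inhibition of 6-phosphogluconate dehydrogenase activity; inactive means the rest.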
# Target: 6-phosphogluconate dehydrogenase, decarboxylating (Homo sapiens) (UniProt P52209)
# Assay: 6PGD enzyme inhibitors, primary screen, biochemical, human, recombinant enzyme, NADPH absorbance (AID 1159550)
# Settings: recombinant 6PGD, NADPH absorbance 341 nm; at 10 µM; active compounds read high
# Chain of 6-phosphogluconate dehydrogenase, decarboxylating (Homo sapiens) (P52209 whole entry, looked up): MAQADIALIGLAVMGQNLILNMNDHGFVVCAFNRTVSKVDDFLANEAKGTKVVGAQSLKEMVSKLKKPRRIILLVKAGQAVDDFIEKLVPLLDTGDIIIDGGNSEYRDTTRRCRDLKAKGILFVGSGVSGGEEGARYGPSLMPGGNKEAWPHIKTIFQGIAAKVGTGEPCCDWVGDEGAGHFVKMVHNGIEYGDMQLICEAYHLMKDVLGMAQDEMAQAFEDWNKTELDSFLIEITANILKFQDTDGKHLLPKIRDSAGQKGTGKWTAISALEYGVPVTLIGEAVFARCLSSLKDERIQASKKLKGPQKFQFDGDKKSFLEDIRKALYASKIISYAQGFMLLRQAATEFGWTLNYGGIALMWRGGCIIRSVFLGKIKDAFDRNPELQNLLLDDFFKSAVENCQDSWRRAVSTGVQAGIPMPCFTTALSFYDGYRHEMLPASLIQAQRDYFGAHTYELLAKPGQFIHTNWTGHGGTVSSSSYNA
row,Structure (SMILES),inhibition [%]
1,CCc1cccc(C)c1N(C(=O)CCl)C(C)COC (stereo not given),3.27
2,ClC1=C(Cl)C2(Cl)C3C(Cl)C(Cl)CC3C1(Cl)C2(Cl)Cl (stereo not given),-19
3,O=C1CC2OCC=C3CN4CCC56c7ccccc7N1C5C2C3CC46 (stereo not given),-2.71
4,NCC(CC(=O)O)c1ccc(Cl)s1 (stereo not given),-3.23
5,OC1C[C@H]2CCC[C@@H](C1)N2Cc1ccccc1 (stereo not given in full),1.32
6,CCOP(=S)(OCC)SCCSCC,3.96
7,CO[C@H]1[C@H](O)[C@H](O[C@H]2CC[C@@]3(C=O)[C@H](CC[C@@H]4[C@@H]3CC[C@]3(C)[C@@H](C5=CC(=O)OC5)CC[C@]43O)C2)O[C@@H](C)[C@@H]1O,-22
8,Cn1c(=O)c2c(ncn2CCCl)n(C)c1=O,-2.23
9,C/C=C(\C)C(=O)OC1CCC2(C)C3CCC4C5(O)CC(O)C6(O)C(CN7CC(C)CCC7C6(C)O)C5(O)CC42OC13O (stereo not given),6.21
10,CC[C@H](C)C(=O)O[C@@H]1C[C@@]2(C)[C@H](c3ccoc3)OC(=O)C[C@]23OC2(C)O[C@@]34[C@H](OC(=O)C(C)C)C3(O)[C@@H](OC(=O)[C@@]5(C)O[C@@H]5C)C5(C)C[C@]3(O)[C@](C)([C@H]5CC(=O)OC)[C@@]14O2 (stereo not given in full),3.98
11,CCC1(O)CC(OC2CC(N(C)C)C(O)C(C)O2)c2c(cc3c(c2O)C(=O)c2c(O)ccc(O)c2C3=O)C1C(=O)OC (stereo not given),-0.278
12,Clc1ccc(Cl)cc1,7.33
13,CCC(C)C(=O)c1c(O)c(C)c2oc3c(C)c(O)c(C(=O)C(C)CC)c(O)c3c2c1O (stereo not given),4.14
14,CNC(=O)O/N=C(/C)SC,-23.1
15,COC1C(O)C(O[C@H]2CC[C@]3(C=O)C4C(OC(C)=O)C[C@]5(C)[C@@H](C6=CC(=O)OC6)CC[C@]5(O)C4CC[C@]3(O)C2)OC(C)C1OC(C)=O (stereo not given in full),10.3
16,CCC(=O)Nc1ccc(Cl)c(Cl)c1,-20.3
17,COc1ccc(C(c2ccc(OC)cc2)C(Cl)(Cl)Cl)cc1,-1.01
18,Cc1c(O)c(C(=O)CC(C)C)c2oc3c(C(=O)CC(C)C)c(O)c(C)c(O)c3c2c1O,0.288

row,Structure (SMILES),inhibition [%]
1,COc1cc2c3cc1Oc1cc(ccc1O)C[C@@H]1c4c(cc(OC)c(O)c4Oc4ccc(cc4)C[C@H]3N(C)CC2)CCN1C,-17.6
2,CC1=CC(=O)C2=C(C)C[C@H](O)[C@H]3[C@H](C)C(=O)O[C@@H]3C12 (stereo not given in full),-7.67
3,CCS(=O)CCSP(=O)(OC)OC (stereo not given),1.58
4,COc1cc2c(cc1OC)C(=O)c1ccc(OC)c(OC)c1OCC(=O)C2,-4.44
5,CC(=O)OC1CC2(C)C(c3ccoc3)CC3OC32C2(C)C(=O)C(O)=C3C(C)(C)C(=O)C=CC3(C)C12 (stereo not given),9.52
6,CN1[C@@H]2C[C@@H]3C[C@H]1[C@H](O)[C@H]2O3,-5.75
7,COP(=O)(OC)OC(Br)C(Cl)(Cl)Br (stereo not given),-10.9
8,CCc1cccc(CC)c1N(COC)C(=O)CCl,-1.98
9,CO[C@H]1[C@H](O)[C@H](O[C@H]2CC[C@]3(C)C4CC[C@]5(C)[C@@H](C6=CC(=O)OC6)CC[C@]5(O)C4CC[C@@H]3C2)O[C@@H](C)[C@@H]1O (stereo not given in full),11.3
10,COP(=O)(NC(C)=O)SC (stereo not given),-9.95
11,CC1(C)C(O)CC(O)C2(C)C1CC(O)C1(C)C2CCC2(C)C(c3ccoc3)OC(=O)C3OC321 (stereo not given),-7.21
12,COc1cc2c(cc1OC)[C@H]1C(=O)c3ccc4c(c3O[C@H]1CO2)C[C@@H](C(C)C)O4,-1.45
13,CC1(C)[C@H](O)CC(=O)[C@@]2(C)[C@@H]1CC(=O)[C@]1(C)[C@H]2CC[C@@]2(C)[C@H](c3ccoc3)OC(=O)[C@H]3O[C@]321,8.09
14,ClC1=C(Cl)[C@@]2(Cl)[C@@H]3[C@H]4C[C@@H]([C@H]5O[C@@H]45)[C@H]3[C@@]1(Cl)C2(Cl)Cl,-14
15,CCCC(C)C1(CC)C(=O)NC(=S)NC1=O (stereo not given),-1.13
16,CC(C)OC(=O)Nc1cccc(Cl)c1,-6.1
17,CO[C@H]1C[C@H](O[C@H]2CC[C@]3(C=O)[C@H]4CC[C@]5(C)[C@@H](C6=CC(=O)OC6)CC[C@]5(O)[C@@H]4CC[C@]3(O)C2)O[C@H](C)[C@H]1O,-5.2
